Experimental data published in the supplement of paper PMC11732987, “Enantioselective OTUD7B fragment discovery through chemoproteomics screening and high-throughput optimisation” (Communications Chemistry, 2025).

Key:
Test in all cases: log2 ratio of Biotin-Ahx-Ub-VS probe labelling (fragment/DMSO); higher = less target engagement (more negative = stronger competition), active = hit call of the paper (q ≤ 0.05, log2 ratio ≤ -1)
Conditions in all cases: compound concentration: 200 uM; treatment time: 3 h
OTUD6B = target: T1, OTUD6B (UniProt Q8N6M0)
T1 sequence (whole entry): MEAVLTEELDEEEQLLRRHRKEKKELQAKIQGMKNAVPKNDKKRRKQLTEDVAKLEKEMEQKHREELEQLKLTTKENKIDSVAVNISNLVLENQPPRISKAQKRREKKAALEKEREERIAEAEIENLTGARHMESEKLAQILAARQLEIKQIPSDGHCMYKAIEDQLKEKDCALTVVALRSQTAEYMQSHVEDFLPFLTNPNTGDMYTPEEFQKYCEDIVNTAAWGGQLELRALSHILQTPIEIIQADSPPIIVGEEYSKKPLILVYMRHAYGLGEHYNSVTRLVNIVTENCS
Procedure, shortened: (§1)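 Fragment (200 µM) or vehicle was incubated for 3 h with triplicate HEK293T lysate samples of 495 µg, which were then treated with Biotin-Ahx-Ub-VS at 0.5 µM final for 1 h. Labelled DUBs were enriched on NeutrAvidin, digested with LysC and trypsin, and analysed by diaPASEF LC-MS/MS. Values are average log2 fragment/vehicle ratios from an unpaired t-test on global-median-normalised Spectronaut label-free quantities, using proteins with ≥2 unique peptides.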

OTUD7B = target: T2, OTUD7B (UniProt Q6GQQ9)
T2 sequence (whole entry): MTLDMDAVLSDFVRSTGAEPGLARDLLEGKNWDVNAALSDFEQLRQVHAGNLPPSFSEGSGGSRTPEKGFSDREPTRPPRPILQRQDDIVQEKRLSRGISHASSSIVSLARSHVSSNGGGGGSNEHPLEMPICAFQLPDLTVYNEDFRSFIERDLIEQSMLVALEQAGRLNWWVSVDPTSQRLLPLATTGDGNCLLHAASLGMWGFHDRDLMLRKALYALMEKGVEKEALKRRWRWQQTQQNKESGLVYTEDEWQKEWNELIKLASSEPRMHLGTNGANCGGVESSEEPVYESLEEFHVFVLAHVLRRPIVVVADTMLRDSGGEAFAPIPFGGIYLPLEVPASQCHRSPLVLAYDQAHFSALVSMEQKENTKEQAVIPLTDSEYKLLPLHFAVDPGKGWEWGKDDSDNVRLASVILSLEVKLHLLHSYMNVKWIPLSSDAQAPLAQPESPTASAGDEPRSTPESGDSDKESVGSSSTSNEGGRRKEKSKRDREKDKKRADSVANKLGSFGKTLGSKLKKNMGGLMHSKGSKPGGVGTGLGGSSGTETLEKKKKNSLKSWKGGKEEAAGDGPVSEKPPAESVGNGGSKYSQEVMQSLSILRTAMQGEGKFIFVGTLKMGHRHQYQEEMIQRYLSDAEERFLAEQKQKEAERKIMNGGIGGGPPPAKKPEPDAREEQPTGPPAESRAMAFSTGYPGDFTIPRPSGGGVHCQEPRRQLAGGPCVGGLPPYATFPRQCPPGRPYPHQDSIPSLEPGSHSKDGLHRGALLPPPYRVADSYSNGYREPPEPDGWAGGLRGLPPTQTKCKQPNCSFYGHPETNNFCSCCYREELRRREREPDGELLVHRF
Procedure, shortened: as §1

PRPF8 = PRPF8 (UniProt Q6P2Q9)
Procedure, shortened: as §1

PSMD7 = target: T3, PSMD7 (UniProt P51665)
T3 sequence (whole entry): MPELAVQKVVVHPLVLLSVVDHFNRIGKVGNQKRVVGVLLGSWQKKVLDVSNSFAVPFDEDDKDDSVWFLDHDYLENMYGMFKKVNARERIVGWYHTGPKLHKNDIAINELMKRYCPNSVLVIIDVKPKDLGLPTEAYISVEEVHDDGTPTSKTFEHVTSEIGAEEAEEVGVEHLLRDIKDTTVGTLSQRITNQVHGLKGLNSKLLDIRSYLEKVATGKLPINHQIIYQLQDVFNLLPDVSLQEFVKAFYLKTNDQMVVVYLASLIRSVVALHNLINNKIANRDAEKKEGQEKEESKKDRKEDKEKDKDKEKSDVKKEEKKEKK
Procedure, shortened: as §1

UCHL1 = UCHL1 (UniProt P09936)
Procedure, shortened: as §1

UCHL3 = target: T4, UCHL3 (UniProt P15374)
T4 sequence (whole entry): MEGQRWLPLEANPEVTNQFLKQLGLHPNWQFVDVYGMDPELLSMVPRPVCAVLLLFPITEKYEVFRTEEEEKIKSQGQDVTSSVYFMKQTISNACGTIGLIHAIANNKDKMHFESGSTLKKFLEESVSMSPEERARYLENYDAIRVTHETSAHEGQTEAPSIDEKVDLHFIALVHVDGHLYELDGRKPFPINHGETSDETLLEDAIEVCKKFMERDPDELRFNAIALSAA
Procedure, shortened: as §1

UCHL5 = target: T5, UCHL5 (UniProt Q9Y5K5)
T5 sequence (whole entry): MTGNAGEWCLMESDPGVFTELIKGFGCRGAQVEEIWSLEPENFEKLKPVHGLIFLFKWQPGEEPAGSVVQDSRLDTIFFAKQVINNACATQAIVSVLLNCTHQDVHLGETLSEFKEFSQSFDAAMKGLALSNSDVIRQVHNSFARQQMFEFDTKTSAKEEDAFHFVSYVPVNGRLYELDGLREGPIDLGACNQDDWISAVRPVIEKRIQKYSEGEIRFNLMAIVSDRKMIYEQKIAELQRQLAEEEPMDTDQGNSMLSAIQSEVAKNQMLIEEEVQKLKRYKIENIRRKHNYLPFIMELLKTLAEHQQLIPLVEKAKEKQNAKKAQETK
Procedure, shortened: as §1

USP10 = USP10 (UniProt Q14694)
Procedure, shortened: as §1

USP15 = target: T6, USP15 (UniProt Q9Y4E8)
T6 sequence (whole entry): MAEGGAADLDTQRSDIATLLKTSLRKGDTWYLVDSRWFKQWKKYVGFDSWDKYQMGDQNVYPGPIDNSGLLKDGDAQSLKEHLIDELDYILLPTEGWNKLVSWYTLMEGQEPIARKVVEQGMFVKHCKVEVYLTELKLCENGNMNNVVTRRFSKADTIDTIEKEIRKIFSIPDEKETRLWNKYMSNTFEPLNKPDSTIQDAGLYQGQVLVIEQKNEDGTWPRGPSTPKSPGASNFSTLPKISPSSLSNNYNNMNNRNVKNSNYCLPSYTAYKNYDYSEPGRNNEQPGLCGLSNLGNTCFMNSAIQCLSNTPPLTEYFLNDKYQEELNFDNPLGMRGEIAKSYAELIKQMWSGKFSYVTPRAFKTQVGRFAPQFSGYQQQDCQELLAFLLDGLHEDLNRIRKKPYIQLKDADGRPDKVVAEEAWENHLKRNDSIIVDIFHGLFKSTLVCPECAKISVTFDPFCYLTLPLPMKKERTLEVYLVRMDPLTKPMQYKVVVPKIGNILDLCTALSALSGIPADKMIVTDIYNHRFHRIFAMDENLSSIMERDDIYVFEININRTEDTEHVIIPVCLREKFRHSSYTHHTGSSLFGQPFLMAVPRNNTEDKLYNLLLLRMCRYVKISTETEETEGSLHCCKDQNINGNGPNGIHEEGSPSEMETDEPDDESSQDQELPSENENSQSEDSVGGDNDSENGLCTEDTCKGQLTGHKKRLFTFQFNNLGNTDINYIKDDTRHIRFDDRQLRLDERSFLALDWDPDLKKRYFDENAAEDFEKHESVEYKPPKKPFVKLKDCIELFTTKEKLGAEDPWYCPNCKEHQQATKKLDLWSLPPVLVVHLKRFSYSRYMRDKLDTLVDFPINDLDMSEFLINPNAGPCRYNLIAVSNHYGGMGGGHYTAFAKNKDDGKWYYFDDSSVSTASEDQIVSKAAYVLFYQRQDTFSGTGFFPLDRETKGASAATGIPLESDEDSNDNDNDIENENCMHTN
Procedure, shortened: as §1

USP16 = USP16 (UniProt Q9Y5T5)
Procedure, shortened: as §1

Measured: log2 ratio of Biotin-Ahx-Ub-VS probe labelling

UCHL1, sequence (P09936 whole entry, looked up): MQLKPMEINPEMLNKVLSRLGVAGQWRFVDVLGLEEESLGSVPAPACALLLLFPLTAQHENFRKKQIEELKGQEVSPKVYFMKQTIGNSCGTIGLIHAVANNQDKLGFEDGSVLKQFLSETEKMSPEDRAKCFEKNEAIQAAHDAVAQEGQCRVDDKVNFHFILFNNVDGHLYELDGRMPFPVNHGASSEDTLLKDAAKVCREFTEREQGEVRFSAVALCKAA
USP16, sequence (Q9Y5T5 whole entry, looked up): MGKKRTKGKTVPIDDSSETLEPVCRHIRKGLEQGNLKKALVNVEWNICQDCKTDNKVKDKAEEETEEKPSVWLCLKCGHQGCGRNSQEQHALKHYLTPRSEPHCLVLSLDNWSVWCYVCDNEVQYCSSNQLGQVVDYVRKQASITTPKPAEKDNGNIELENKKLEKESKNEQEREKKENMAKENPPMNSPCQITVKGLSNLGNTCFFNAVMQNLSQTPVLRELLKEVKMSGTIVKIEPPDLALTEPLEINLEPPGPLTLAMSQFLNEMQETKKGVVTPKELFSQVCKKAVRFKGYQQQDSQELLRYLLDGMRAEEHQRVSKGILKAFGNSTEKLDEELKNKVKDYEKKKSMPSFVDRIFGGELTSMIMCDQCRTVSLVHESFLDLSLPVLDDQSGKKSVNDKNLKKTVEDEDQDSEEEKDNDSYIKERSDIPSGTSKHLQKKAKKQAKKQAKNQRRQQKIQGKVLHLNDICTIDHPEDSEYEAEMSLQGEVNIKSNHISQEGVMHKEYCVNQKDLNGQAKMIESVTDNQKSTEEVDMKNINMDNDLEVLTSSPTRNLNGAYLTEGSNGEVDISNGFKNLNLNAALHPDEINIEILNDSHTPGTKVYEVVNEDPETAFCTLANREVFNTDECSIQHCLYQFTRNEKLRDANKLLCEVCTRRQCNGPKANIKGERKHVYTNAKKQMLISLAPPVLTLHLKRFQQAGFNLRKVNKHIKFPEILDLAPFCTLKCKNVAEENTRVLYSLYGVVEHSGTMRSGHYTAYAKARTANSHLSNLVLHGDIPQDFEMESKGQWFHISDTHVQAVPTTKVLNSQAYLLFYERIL
USP10, sequence (Q14694 whole entry): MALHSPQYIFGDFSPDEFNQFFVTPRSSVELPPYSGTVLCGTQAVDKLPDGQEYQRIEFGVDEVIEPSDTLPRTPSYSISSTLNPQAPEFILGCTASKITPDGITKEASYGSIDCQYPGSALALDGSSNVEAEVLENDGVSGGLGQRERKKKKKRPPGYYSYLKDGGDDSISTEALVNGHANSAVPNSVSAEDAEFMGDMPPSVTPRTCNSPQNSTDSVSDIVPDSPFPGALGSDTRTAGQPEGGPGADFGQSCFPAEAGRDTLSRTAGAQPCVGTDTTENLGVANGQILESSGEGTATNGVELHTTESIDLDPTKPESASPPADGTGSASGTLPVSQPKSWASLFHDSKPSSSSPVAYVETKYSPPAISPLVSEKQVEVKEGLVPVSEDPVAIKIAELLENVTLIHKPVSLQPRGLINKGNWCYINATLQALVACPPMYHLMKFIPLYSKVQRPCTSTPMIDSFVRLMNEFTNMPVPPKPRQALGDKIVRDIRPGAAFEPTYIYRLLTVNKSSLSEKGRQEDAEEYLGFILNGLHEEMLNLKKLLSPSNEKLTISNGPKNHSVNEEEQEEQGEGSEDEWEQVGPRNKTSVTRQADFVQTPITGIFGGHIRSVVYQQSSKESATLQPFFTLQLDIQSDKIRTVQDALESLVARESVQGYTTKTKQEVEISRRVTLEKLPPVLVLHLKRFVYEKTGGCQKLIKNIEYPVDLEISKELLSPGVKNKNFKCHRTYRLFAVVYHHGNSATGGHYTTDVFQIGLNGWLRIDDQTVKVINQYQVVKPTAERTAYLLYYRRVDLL

O=C(CCl)NCCc1cccc2ccccc12
inactive: OTUD6B 0.0475 | OTUD7B -0.286 | PRPF8 0.117 | PSMD7 0.0665 | UCHL1 -0.978 | UCHL3 0.331 | UCHL5 -0.029 | USP10 -0.0479 | USP15 0.076 | USP16 -0.496
